# HTT-AS act – HTT-AS promoter activation | HEK293 HTT-AS promoter firefly luciferase reporter, 24 h; response scale: percent change from vehicle, -100% = no light | Potency, µM (doses to about 57.5 µM), inactives show at the highest dose activity change, positive = activation, most hits filed as activators | hit rate 0.24% among 48,000 | AID 1508624; further: potency means the concentration at half of the fitted maximal effect; nearly all actives have a fitted effect of over 55% in size
#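 HEK293 Fluc reporter, 2,500 cells/well, 24 h pre-culture; cpds up to 57.5 uM final, 24 h 37 degrees C; Dual-Glo, 10 min RT; normalized vehicle = 0%, zero RLU = -100%.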
# HTT promoter inh – inhibits huntingtin promoter activity; HEK293 HTT promoter firefly luciferase reporter, 24 h; hit rate 0.93% among 48,000; Potency, µM (top dose mostly 57.5 µM), without a hit: at the highest dose activity change, negative = inhibition, most hits filed as inhibitors; further: potency means the concentration at half of the fitted maximal effect; nearly all actives have a fitted effect of over 50% in size
#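 HEK293 cells carrying firefly luciferase reporters were seeded at 2,500 per well in Opti-MEM and cultured for 24 h. They were then treated with compounds at up to 57.5 uM final for 24 h at 37 degrees C before Dual-Glo luminescence readout.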
# mTORC1 inh – mTORC1 pathway inhibition measured by phospho-rpS6. hit rate 0.78% among 44,000. Potency, µM (series often up to 38.3 µM), for the others: top-dose activity change, negative = inhibition, most hits filed as inhibitors. Tsc2-/- p53-/- MEF, phospho-rpS6 immunofluorescence/PI, 24 h;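 further: potency means the concentration at half of the fitted maximal effect; plate controls were DMSO for no effect and rapamycin for full effect; nearly all actives have a fitted effect of over 50% in size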
#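 Tsc2-/-, p53-/- MEFs (empty-vector stable line) in DMEM + 10% FBS were treated with compounds 24 h at 37 degree Celsius, fixed, and immunostained for phospho-rpS6 (Alexa-488) with propidium iodide counterstain. Laser-scanning cytometry gave % positive cells, normalized against 7.5 nM rapamycin and DMSO.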
# OvCa metastasis – ovarian cancer metastasis inhibition, 3D TME model. SKOV3ip1-GFP adhesion/invasion on 3D omental model, fluorescence. Potency, µM (top dose mostly 45.8 µM), for the others: top-dose activity change, negative = inhibition, usual class: inhibitors. hit rate 0.1% among 46,000. AID 1963576;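 further: potency means the concentration at half of the fitted maximal effect; plate controls were DMSO wells for no effect and tomatine positive control wells for full effect; nearly all actives have a fitted effect of over 65% in size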
#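 A 3D layer of primary human omental fibroblasts, mesothelial cells, fibronectin and collagen I, grown 48 hr, received SKOV3ip1-GFP cells in serum-free medium plus compounds at 0.36-46 umol/L. After 2 hr RT and 16 hr 37 C, fixed adherent GFP cells were counted; normalized to DMSO and tomatine.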
# PMP22 txn prim – PMP22 gene transcription modulation | Potency, µM (top dose mostly 57.5 µM), without a hit: at the highest dose activity change, negative = inhibition, most hits filed as inhibitors | S16 Pmp22-F2sN Schwann cells, FLuc/NLuc coincidence luminescence, 24 h | hit rate 2% among 43,000; active means clear falling dose curves in both reporters; inconclusive means both reporters move, but less clearly or upward; inactive means either reporter flat; the % is the NLuc reporter signal; further: potency means the concentration at half of the fitted maximal effect; on the % scale 0 is the no-effect control and ±100 the full control effect
#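 Schwann cells carrying the coincidence reporter were exposed to library compounds for 24 h at 37C, then lysed and read for FLuc and, after quenching, NLuc luminescence on a CCD imager.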
# S16 viability – S16 Schwann cell cytotoxicity; S16 Pmp22-F2sN Schwann cells viability, CellTiter-Glo, 24 h; Potency, µM (doses to about 57.5 µM), inactives show at the top dose activity change, negative = cytotoxicity, usual class: cytotoxic; hit rate 0.48% among 43,000; AID 1508642; further: potency means the concentration at half of the fitted maximal effect; on the % scale 0 is the no-effect control and ±100 the full control effect; nearly all actives have a fitted effect of over 65% in size
#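 Used to flag compounds lowering reporter output through toxicity, this quantitative HTS measures ATP-based CellTiter-Glo luminescence in S16 Pmp22-F2sN Schwann cells after 24 h compound exposure at 37C.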
# NLuc sat counter – counter-screen for PMP22 expression modulators: NanoLuc inhibition, saturating substrate; shares compounds with PMP22 txn prim; Secreted NLuc enzyme (filtered S16 cell medium), Nano-Glo luminescence; Potency, µM (top dose mostly 57.5 µM), without a hit: at the highest dose activity change, negative = inhibition, usual class: inhibitors; hit rate 4% among 690; AID 1508638; further: potency means the concentration at half of the fitted maximal effect; on the % scale 0 is the no-effect control and ±100 the full control effect
# NLuc Km ctr – inhibits NanoLuc under Km conditions, PMP22 counter-screen. hit rate 5% among 690. AID 1508639. Potency, µM (series often up to 57.5 µM), without a hit: at the highest dose activity change, negative = inhibition, most hits filed as inhibitors. shares compounds with PMP22 txn prim. secreted NLuc enzyme, coelenterazine luminescence, Km conditions; further: potency means the concentration at half of the fitted maximal effect; on the % scale 0 is the no-effect control and ±100 the full control effect
# FLuc ctr PMP22 – counter-screen for PMP22 expression modulators: firefly luciferase inhibition; purified P. pyralis FLuc, luminescence, 10 min; 690 tested, under 10 active; shares compounds with PMP22 txn prim; Potency, µM (top dose mostly 57.5 µM), without a hit: at the highest dose activity, negative = inhibition, actives largely listed as inhibitors; further: % of control where 0% means no effect
# Target sequence (P08659 whole entry, looked up): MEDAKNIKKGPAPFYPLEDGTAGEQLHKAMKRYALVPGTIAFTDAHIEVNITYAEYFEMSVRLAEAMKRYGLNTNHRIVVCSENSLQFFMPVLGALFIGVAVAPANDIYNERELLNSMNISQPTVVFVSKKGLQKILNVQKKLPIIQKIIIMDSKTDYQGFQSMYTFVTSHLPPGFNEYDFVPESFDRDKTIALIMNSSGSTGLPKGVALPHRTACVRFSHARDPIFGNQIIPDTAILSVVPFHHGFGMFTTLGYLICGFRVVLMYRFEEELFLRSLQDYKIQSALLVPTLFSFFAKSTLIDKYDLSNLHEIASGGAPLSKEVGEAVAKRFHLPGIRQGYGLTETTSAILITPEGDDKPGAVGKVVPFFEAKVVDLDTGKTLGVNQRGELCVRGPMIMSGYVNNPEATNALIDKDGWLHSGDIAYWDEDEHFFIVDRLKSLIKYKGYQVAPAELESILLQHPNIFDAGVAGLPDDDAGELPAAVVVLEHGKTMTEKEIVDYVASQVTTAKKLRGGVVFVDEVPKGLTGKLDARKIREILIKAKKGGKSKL
# S16 viab conf – confirmation of cytotoxicity in S16 Pmp22-F2sN Schwann cells (luciferase reporters placed in the Pmp22 gene); shares compounds with PMP22 txn prim; S16 Schwann cells viability, CellTiter-Glo ATP luminescence, 24 h; Potency, µM (top dose mostly 57.5 µM), for inactives: top-dose activity change, negative = viability loss, usual class: cytotoxic; hit rate 7% among 690; AID 1508641; further: potency means the concentration at half of the fitted maximal effect; on the % scale 0 is the no-effect control and ±100 the full control effect
# PMP22 txn cnf – confirmation of modulators of PMP22 gene transcription in S16 cells. shares compounds with PMP22 txn prim. S16 Schwann cells Pmp22-F2sN, dual luciferase, 24 h. Potency, µM (series often up to 57.5 µM), without a hit: at the highest dose activity change, negative = inhibition, hits mostly inhibitors. hit rate 22% among 690; active means clear falling dose curves in both reporters; inconclusive means both reporters move, but less clearly or upward; inactive means either reporter flat; the % is the FLuc reporter signal; further: potency means the concentration at half of the fitted maximal effect
# PMP22 HiBiT cnf – confirmation of modulators of rat PMP22 protein expression | S16 Schwann cells Pmp22-HiBiT, luminescence, 48 h | 95 tested, under 10 active | Potency, µM (highest dose often 27.9 µM), for inactives: at the top dose activity change, negative = inhibition, hits mostly inhibitors | shares compounds with PMP22 txn prim
# Target sequence (P25094 whole entry, looked up): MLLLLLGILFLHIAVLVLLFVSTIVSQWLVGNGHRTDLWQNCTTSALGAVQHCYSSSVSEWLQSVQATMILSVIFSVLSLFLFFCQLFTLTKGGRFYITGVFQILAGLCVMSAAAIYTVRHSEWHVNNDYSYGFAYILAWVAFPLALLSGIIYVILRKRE
# Numbers without * were called inactive; i = inactive; ? = inconclusive; / = no result shown; [ ] = dose if it differs, or a comment. In the library only some 3.6% were active in any assay of this set; here they are far more common. Unless noted, the call rests on the fitted dose curve; in most records, active means well fitted curve in the direction sought with a large enough effect; inconclusive means small, poorly fitted or top-dose-only effect, or another doubt; inactive means no such curve, though single readings can be large; an effect the other way counts as inactive or inconclusive.
SMILES,HTT-AS act,HTT promoter inh,mTORC1 inh,OvCa metastasis,PMP22 txn prim,S16 viability,NLuc sat counter,NLuc Km ctr,FLuc ctr PMP22,S16 viab conf,PMP22 txn cnf,others
CC(=O)Nc1ccc2nc(SCc3ccccc3)sc2c1,?,30%,-1%,-25%,-26%,-8%,/,/,/,/,/,
Cc1ccc(OCC(=O)Nc2ccc3nc(SCc4ccccc4)sc3c2)cc1,-3%,-6%,-2%,1%,-40%,0%,/,/,/,/,/,
CCOC(=O)c1cc2c(=O)n3ccccc3nc2n(C)c1=NC(=O)c1c(-c2c(F)cccc2Cl)noc1C,7%,-8%,-12%,3%,2.1µM*,0%,?,-17%,5%,12%,-17%,
CC(=O)N1c2c(cc(Br)cc2S(=O)(=O)Nc2ccccc2C)CC1C (configuration not stated),-25%,-23%,-1%,i,?,6%,/,/,/,/,/,
CCCc1cc(N2CCN(c3ccc(OC)cc3)CC2)n2cnnc2n1,-23%,?,-10%,-2%,?,?,/,/,/,/,/,
Cc1ccccc1OCCn1c(=N)n(C(C)C)c2ccccc21,-21%,?,18µM*,?,?,?,/,/,/,/,/,
N#Cc1c(C(F)(F)F)cc(-c2cccs2)nc1SCC(=O)Nc1ccc(Cl)cc1,-17%,-8%,?,4%,19µM*,-5%,-4%,3%,-5%,9%,?,
O=C(O)C1(Cc2cccc(Nc3nccs3)n2)CCC(Oc2cccc(Cl)c2F)CC1 (configuration not stated),-13%,-8%,/,16%,/,/,/,/,/,/,/,
Cc1c(CN2CCN(C(=O)C(C)C)CC2)sc2c(N3CCOCC3)nc(-c3cnc(N)nc3)nc12,-36%,?,/,19%,/,/,/,/,/,/,/,
CCOC(=O)c1c(NC(=O)COc2ccc(Br)cc2)sc(C(C)=O)c1C,6%,-21%,3%,-6%,2.1µM*,-23%,-3%,3%,-5%,-9%,-6%,
Cc1ccc(S(=O)(=O)N2CCN(Cc3noc(CCC(=O)N4CCCCC4)n3)CC2)c(C)c1,-24%,-23%,-11%,-4%,?,-22%,0%,3%,3%,-13%,-16%,
Cc1ccc2c(c1)c1c(c(=O)n(-c3cccc(Cl)c3)c(=O)n1CC(=O)NCCC1=CCCCC1)n2C,-11%,-6%,4%,4%,0%,12%,/,/,/,/,/,
Cc1cccc(-n2c(=O)c3c(c4cc(C)ccc4n3C)n(CC(=O)NCCC3=CCCCC3)c2=O)c1,-9%,-12%,-6%,2%,?,0%,2%,12%,5%,?,17µM*,PMP22 HiBiT cnf=4%
CCc1ccc(-c2nc(CN3CCC(C(=O)NCCc4ccc(Cl)cc4)CC3)c(C)o2)cc1,-2%,-3%,-4%,5%,16µM*,16%,-7%,2%,-13%,?,?,
COc1ccc(NC(=O)c2c(NCc3ccc(C)o3)sc3c2CCCCC3)c(OC)c1,-26%,-21%,?,-10%,14µM*,-25%,?,?,-23%,7%,?,
COc1ccc(-n2c(=O)c3c(c4cc(OC)ccc4n3C)n(CCC(C)C)c2=O)cc1,-17%,-13%,1%,10%,2.1µM*,8%,-18%,-2%,3%,9%,-21%,
CN(C)CCNC(=O)c1ccc(-n2c(-c3ccccc3)cc3c2CCCC3)cc1,-4%,-5%,?,i,20µM*,26%,-1%,-1%,-8%,?,?,
COc1ccc(N2CCN(S(=O)(=O)CCNC(=O)Cc3ccc(-c4ccccc4)cc3)CC2)cc1,-8%,-28%,-6%,i,10µM*,11%,-9%,2%,-18%,-18%,-12%,
Fc1ccc(NCc2ccccc2-c2nnc(-c3ccccc3Cl)o2)cc1,?,45%,-9%,0%,-7%,0%,/,/,/,/,/,
COc1ccc(NC(=O)CCNS(=O)(=O)c2ccc3c(c2)CCN3C(=O)C2CC2)cc1Cl,-39%,?,-24%,-25%,14µM*,-25%,?,?,-5%,-7%,-38%,
CCOC(=O)Oc1ccc(CCNC(=O)[C@H](CCSC)NC(C)=O)cc1OC(=O)OCC,-2%,1%,/,/,/,/,/,/,/,/,/,
Cc1ccc(C)c(NC(=O)Cn2c(=O)n(Cc3ccco3)c(=O)c3ccc(C(=O)NC4CCCC4)cc32)c1,-29%,-10%,?,-2%,?,2%,/,/,/,/,/,
O=C(O)c1ccc(O)c2ncc(N3CCOCC3)cc12,-3%,-14%,/,4%,/,/,/,/,/,/,/,
CCOC(=O)c1c(NC(=O)c2nc(S(C)(=O)=O)ncc2Cl)sc(C(C)=O)c1C,2%,4%,3.7µM*,?,4.3µM*,?,?,?,-10%,14µM*,3.4µM*,PMP22 HiBiT cnf=?

# Screening data (PubChem BioAssay)
